PINK1 modulator: A Quantitative High throughput Screen to Identify Chemical Modulators of PINK1 Expression. PINK1 immunofluorescence, high-content cytometry, 24 h. 410,000 tested, 0.2% active. Potency, µM (highest dose often 76.6 µM), for the others: at the highest dose activation (PINK1 increase), usual class: activators; active means well fitted activation curve with a large enough effect; inconclusive means small, poorly fitted or top-dose-only effect; cell line not stated here; further: % of control where 0% means no effect; nearly all actives have a fitted effect of over 65% in size
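PINK1 protein level read as immunofluorescence by microplate cytometer in a fixed, stained stable cell line after 24 h exposure to five compound concentrations, with CCCP as control.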
VP16 counter: VP16 counterscreen qHTS for inhibitors of ROR gamma transcriptional activity; Drosophila S2 Gal4-VP16 UAS-luciferase, luminescence, 20 h; Potency, µM (top dose mostly 53.6 µM), inactives show top-dose activity, negative = inhibition, usual class: inhibitors; 310,000 tested, 3.5% active;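 further: Gal4-VP16 expression switched on by copper sulfate through the metallothionein promoter; on the % scale 0 is the no-effect control and ±100 the full control effect; nearly all actives have a fitted effect of over 50% in size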
RORg inh: qHTS for inhibitors of ROR gamma transcriptional activity. AID 2551, 2010. Drosophila S2 Gal4-RORgamma UAS-luciferase reporter, 20 h. Nuclear receptor ROR-gamma (Mus musculus), P51450. Potency, µM (doses to about 53.6 µM), inactives show top-dose activity change, negative = inhibition, actives largely listed as inhibitors. 310,000 tested, 5.4% active; further: on the % scale 0 is the no-effect control and ±100 the full control effect; nearly all actives have a fitted effect of over 60% in size
Target sequence (P51450 whole entry, looked up, the tested form may be a part): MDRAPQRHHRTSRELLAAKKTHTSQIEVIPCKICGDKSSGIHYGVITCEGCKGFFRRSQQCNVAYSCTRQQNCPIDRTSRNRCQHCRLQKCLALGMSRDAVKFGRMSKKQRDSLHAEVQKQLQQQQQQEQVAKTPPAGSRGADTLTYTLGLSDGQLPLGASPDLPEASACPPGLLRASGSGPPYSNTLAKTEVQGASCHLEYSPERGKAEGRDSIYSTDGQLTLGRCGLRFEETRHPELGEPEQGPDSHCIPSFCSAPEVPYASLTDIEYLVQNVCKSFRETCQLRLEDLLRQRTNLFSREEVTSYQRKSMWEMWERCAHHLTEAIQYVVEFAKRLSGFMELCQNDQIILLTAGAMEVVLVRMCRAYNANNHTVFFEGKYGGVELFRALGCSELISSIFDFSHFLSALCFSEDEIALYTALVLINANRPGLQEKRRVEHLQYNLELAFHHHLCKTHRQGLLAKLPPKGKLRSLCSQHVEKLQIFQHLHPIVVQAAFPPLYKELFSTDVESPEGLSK
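Compounds are pin-transferred onto Drosophila Schneider cells expressing a copper-inducible Gal4–ROR gamma transactivation domain fusion. After 1 hr, copper sulfate is added to 700 uM final; luciferase is read 20 hr later.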
Epigenetic derep: Quantitative High-Throughput Screen for Regulators of Epigenetic Control. murine LDR cells, GFP reporter derepression, 30 h. 280,000 tested, 0.2% active. Potency, µM (titrated, usually from 53.9 µM), for the others: at the top dose GFP activation, most hits filed as activators; further: % of control where 0% means no effect; nearly all actives have a fitted effect of over 60% in size
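Murine LDR cells carrying a silenced, genomically integrated CMV-driven GFP reporter were exposed to compound for 30 hours at 37 C. After PBS washes, GFP-positive cells (20–120 um objects) were counted by laser-scanning microplate cytometry.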
Sfp inh: qHTS Assay for Inhibitors of Bacillus subtilis Sfp phosphopantetheinyl transferase (PPTase) | 4'-phosphopantetheinyl transferase ffp (Bacillus subtilis), Q9F4F7 | Biochemical Sfp PPTase activity, qHTS | Potency, µM, for inactives: largest response in the series, negative = inhibition, usual class: inhibitors | 310,000 tested, 3.5% active;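 further: the enzyme is Sfp with the accession as filed and its product quenches rhodamine fluorescence; 0% = enzyme reaction without inhibitor and -100% = no enzyme wells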
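Compounds were incubated with enzyme (final 15 nM) for 15 min at room temperature before substrate addition started the reaction. Fluorescence at 525 nm excitation, 598 nm emission was recorded immediately and after 30 minutes.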
ClpP mod: qHTS Assay for Activators of ClpP. purified B. subtilis ClpP, FRET peptide cleavage, 20 min. 340,000 tested, 1.9% active. Potency, µM (top dose mostly 57.5 µM), without a hit: at the top dose activity change, negative = active. ATP-dependent Clp protease proteolytic subunit (Bacillus subtilis (strain 168)), P80244; active means well fitted falling curve with a large enough effect; inconclusive means small, poorly fitted or top-dose-only effect; inactive means no such curve, though single readings can be large or run the other way; further: the source files actives as falling curves though it sought activators and does not explain the sign; nearly all actives have a fitted effect of over 65% in size
Target sequence (P80244 whole entry, looked up): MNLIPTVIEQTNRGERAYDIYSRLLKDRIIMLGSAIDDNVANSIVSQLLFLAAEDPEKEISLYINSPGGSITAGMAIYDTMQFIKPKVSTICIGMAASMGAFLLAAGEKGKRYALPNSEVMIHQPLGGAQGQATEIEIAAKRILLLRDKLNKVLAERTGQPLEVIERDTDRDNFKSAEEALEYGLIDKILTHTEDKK
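Buffer: 100 mM Tris/HCl pH8, 100 mM KCl, 0.05% low protease BSA, 2.5% glycerol, 0.01% Tween-20. ClpP 10 microg/mL final; 20 min RT; delta FRET normalized to ADEP and DMSO controls.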
An asterisk follows results filed as active; u = inconclusive; x = no result given; [ ] = another dose, or the depositor's remark. Rows were chosen to be rich in hits. Some 8.1% of all compounds tested hit in one or more screens of this group. Unless noted, the call rests on the fitted dose curve; in most records, active means well fitted curve in the direction sought with a large enough effect; inconclusive means small, poorly fitted or top-dose-only effect, or another doubt; inactive means no such curve, though single readings can be large; an effect the other way counts as inactive or inconclusive. Potency means the concentration at half of the fitted maximal effect.

SMILES	PINK1 modulator	VP16 counter	RORg inh	Epigenetic derep	Sfp inh	ClpP mod
Nc1ccc2nc(-c3ccccc3)[nH]c2c1	0%	u	13µM*	1%	-19%	u
Cc1cccc(-c2nc(S(=O)(=O)c3ccc(F)cc3)c(N3CCN(c4ccccc4)CC3)o2)c1	-1%	x	x	-1%	x	-7%
Cc1[nH]c2ccccc2c1CCNC(=O)CCC(=O)c1ccccc1	-1%	0%	9%	9%	19%	2%
CN1CCC2(CCN3CCc4c(oc5ccccc45)C3C2)N(C)C1=O (stereo not drawn)	x	x	x	0%	x	x
CC1=CN2C(=N)/C(=C\c3cn(CCCOc4ccccc4)c4ccccc34)C(=O)N=C2S1	5%	5µM*	7.1µM*	u	1%	0%
CCc1cccc(NC(=O)CSc2nnc(-c3cc4occc4n3C)n2-c2ccccc2C)c1	0%	x	x	-1%	x	-12%
COc1ccc(C(=O)CSc2nc3cc(C(=O)NC4CCCC4)ccc3c(=O)n2CC2CCCO2)cc1 (stereo not drawn)	0%	x	x	3%	x	-3%
CCOc1cc(Cl)c(S(=O)(=O)NCc2ccccn2)cc1Cl	x	20µM*	13µM*	-1%	5%	1%
CCCCNC(=O)CSc1nc2ccc(N3CCOCC3)cc2c(=O)n1CCc1ccccc1	u	7.9µM*	7.9µM*	1%	-7%	-9%
S=c1[nH]nc(-c2ccc(Cl)cc2)n1/N=C/C=C/c1ccco1	0%	-8%	u	-1%	56µM*	x
CC1CCCCN1C(=S)Nc1ccc(OC(F)F)cc1 (stereo not drawn)	-2%	-7%	-43%	0%	11%	-3%
COc1ccccc1C1C([N+](=O)[O-])=CC([N+](=O)[O-])=CN1C (stereo not drawn)	5%	11µM*	u	3%	-24%	x
Cc1ccccc1C(=O)NC(=S)Nc1ccc(S(=O)(=O)N(C)c2ccccc2)cc1	1%	u	11µM*	-1%	4%	-1%
CC(C)(C)C(=O)Nc1ccc(C(=O)N/N=C/c2ccccc2OC(=O)c2ccccc2)cc1	1%	u	6.3µM*	-1%	25%	-2%
Cc1cccc[n+]1CC(=O)/C=C1\N(C)c2ccccc2C1(C)C	2%	6.3µM*	u	0%	-2%	0%
Cc1ccc(/C=C2\SC(=S)N(CCCC(=O)Nc3ccccc3C(=O)O)C2=O)cc1	1%	u	-27%	x	5%	-1%
COc1ccc(CC(=O)NCc2nc3cccnc3n2Cc2ccc(C)cc2)cc1	-1%	x	x	0%	x	-1%
CCc1c(C)n2nc(C)cc2[nH]c1=O	3%	-11%	6%	-1%	-1%	13µM*
CCOc1ccc(S(=O)(=O)Nc2ccccc2C(=O)NCc2ccco2)cc1	-2%	u	u	0%	u	25µM*
Cc1cc2oc3c(c(=O)c2cc1C)C(c1ccc(C(C)C)cc1)N(c1nc(C)c(C)s1)C3=O (stereo not drawn)	-1%	x	x	0%	x	2%
CCSc1nnc(C(C)NC(=O)c2ccc(OC)cc2)n1C (stereo not drawn)	1%	x	x	x	x	x
COc1cccc(NC(=S)NN2CCN(C)CC2)c1	2%	-14%	-18%	5%	-19%	-4%
C/C(CCc1oc2ccccc2c1-c1ccc(C)o1)=N/O	2%	-1%	-1%	3%	28µM*	u
O=C(CCS(=O)(=O)Cc1ccccc1)Nc1ncc([N+](=O)[O-])s1	4%	u	7.9µM*	x	9%	0%
O=S(=O)(/C=C/c1ccccc1)N1CCOCC1	1%	x	x	x	10%	0%
SMILES	PINK1 modulator	VP16 counter	RORg inh	Epigenetic derep	Sfp inh	ClpP mod
c1ccc(-c2noc(-c3cccnc3NCc3ccco3)n2)cc1	3%	x	x	-5%	x	4%
COc1ccc(S(=O)(=O)Oc2c(OC)cc(C(=S)N3CCOCC3)cc2OC)cc1	1%	2%	-6%	x	28µM*	x
COC(=O)C1=C(C)NC(=O)NC1c1ccc(-c2ccc(F)cc2)o1 (stereo not drawn)	2%	1%	-5%	0%	0%	-1%
O=C(c1ccco1)N1N=C(c2ccc(Br)cc2)CC1(O)C(F)(F)F (stereo not drawn)	1%	u	7.1µM*	-2%	-89%	x
CSc1ncc2c(n1)-c1ccccc1N(Cc1ccccc1)S2(=O)=O	6%	x	x	2%	x	-8%
CCOc1ccc(-n2c(-c3ccc(Br)cc3)c[n+]3c2CCCCC3)cc1	u	22µM*	u	-3%	6%	x
COc1ccc(OCC(=O)N/N=C(\C)c2ccc(OC)cc2)cc1	1%	-3%	38%	1%	21%	x
O=[N+]([O-])c1ccc(N2CCCCC2)nc1N1CCCCC1	4%	6%	u	3%	-11%	x
CS(=O)(=O)N1CCCCC1CCN1CCCCC1 (stereo not drawn)	-1%	x	x	x	x	28µM*
COc1ccc(C2NC(=O)NC3=C2CCc2ccccc23)cc1 (stereo not drawn)	9%	0%	6%	9%	u	16µM*
C/C(=N\NC(=S)Nc1c(C)cccc1C)c1ccc(OC(F)F)cc1	0%	5.6µM*	3.2µM*	u	-25%	x
CC(C)(C)c1ccc(C(=O)NCC(c2cccnc2)N2CCc3ccccc3C2)cc1 (stereo not drawn)	0%	x	x	0%	x	-2%
COc1cc2c(cc1OC)C(C1C(=O)CCCC1=O)N(C(=O)CCl)CC2 (stereo not drawn)	0%	5%	-16%	-1%	0%	-25%
Cc1ccc(-c2ccc(CCC(=O)O)n2-c2cccc(C(=O)O)c2)cc1	-3%	-6%	-2%	x	-20%	-10%
CCCN(C(=O)c1cc2c(s1)-c1c(C)cccc1OC2)c1ccc(OCC)cc1	4%	x	x	1%	x	-3%
CCOC(=O)C1=NN(C(=O)COc2ccccc2)C(O)(c2ccc(Br)cc2)C1 (stereo not drawn)	0%	11µM*	4.5µM*	5%	4%	0%
Cc1ccn2cc(C(=O)Nc3ccc4c(c3)OCCO4)nc2c1	x	4.5µM*	1.3µM*	-1%	4%	4%
S=c1[nH]nc(-c2ccccn2)n1/N=C/c1ccc(Br)s1	-1%	7.9µM*	7.1µM*	0%	12%	1%
CC(=O)Nc1ccccc1-c1nc2ccccc2n(CC(=O)c2ccc(C)c(C)c2)c1=O	1%	x	x	-2%	x	-1%
CC(C)c1ccc(/C=C2\SC(=O)N(CC(=O)NC3CCS(=O)(=O)C3)C2=O)cc1 (stereo not drawn)	5%	7.1µM*	u	x	u	-1%
